Each structure is given as a SMILES string. Compounds without any hit were thinned out: in the full panel of roughly 83,000, 20% have a hit.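 Note: values are percent growth. 100 is the growth of untreated cells, values between 100 and 0 indicate rising inhibition; between -100 and 0 indicates cell death.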 Active and inactive are the calls of the source. Rule for the calls: active = growth percent below 10; inactive = the rest.

The assay deals with HL-60(TB) leukemia. The assay can be described thus: NCI-60 one-dose screen, 48 h (100 = growth as untreated, 0 = no growth, -100 = all killed). The settings on record: 10 µM unless noted.
On to `O=C(O)c1ccc(NCc2cn(-c3ccc(C(F)(F)F)cc3)nc2-c2ccc(C(=O)O)cc2)cc1`, for which the growth was 104% (inactive).

In the case of `C#CCOc1ccc(C2=NN(CCCC)C3N=C(Cl)c4ncn(CCCC)c4N23)cc1OCC#C` (stereo not given), the growth was 99.4% (inactive).

Regarding `Cc1cc(Cl)ccc1NS(=O)(=O)c1ccc(-c2cnc(C3CC3)o2)cc1`, the growth is -36% (active).

With `Cc1cc(O)cc2c1[C@H]1CC[C@]3(C)[C@@H](O)CC[C@H]3[C@@H]1C=C2`, the growth is 70.6% (inactive).

For the compound `CC(c1ccccc1)N(C)C` (stereo not given), the growth was 88.5% (inactive).

As to `CCC(O)C(C)(C)C` (stereo not given), the growth was 114% (inactive).

As to `Clc1ccc(Nc2ccnc(NCCCNc3ccnc4cc(Cl)ccc34)n2)cc1`, the growth was -72.3% (active).

For the compound `O=C1/C(=C/c2ccc(Oc3ccccc3)cc2)N=C(c2ccccc2)N1CCc1cccs1`, the growth is 86% (inactive).

`CCOc1ccccc1/C=N/Nc1nc2ccccc2o1`: the growth was 98.6% (inactive).

As to `O=[N+]([O-])c1cccc(-c2nc3sccn3c2-c2ccnc(NCCCNS(=O)(=O)c3ccc(Cl)cc3)n2)c1`, the growth was 26.1% (inactive).

Turning to `NC(N)=NC(N)=Nc1cc2ccccc2c2ccccc12`, the growth is 28.8% (inactive).

On to `C/C(=C(/c1ccc(Cl)cc1)c1ccc(OCCN2CCCC2)cc1)c1ccccc1`, for which the growth was 70.4% (inactive).

Regarding `CN1CCN(CCC(=O)Nc2cccc(-n3cc(-c4ccncc4)c(-c4ccc(Cl)c(O)c4)n3)c2)CC1`, the growth was 5.71% (active).

As to `c1cc(OCCCCCOc2cccc(-c3nc4ccccc4[nH]3)c2)cc(-c2nc3ccccc3[nH]2)c1`, the growth is -32.2% (active).

Take `O=C(O)CCC(NC(=O)OCc1ccccc1)C(=O)O` (stereo not given): the growth is 108% (inactive).

As for `CCCCCCCCN(CCCCCCCC)CCCCCCCCCN1CCCc2cc(OC)ccc21`, the growth is 89.6% (inactive).

For the compound `COc1ccc(C2NC(=O)C(C#N)c3c2sc2c(F)cccc32)c(OC)c1` (stereo not given), the growth was 56.9% (inactive).

Turning to `COc1ccc2c(c1OC)CO[C@@H]2[C@H]1c2c(cc3c(c2OC)OCO3)CCN1S(=O)(=O)c1cn(C)cn1`, the growth was -0.0238% (active).

Regarding `C[C@]12CCc3c(ccc4cc(O)ccc34)[C@@H]1CC[C@H]2O`, the growth is 86.7% (inactive).

For the compound `CCNc1cc(S(=O)(=O)O)ccc1C`, the growth is 93.8% (inactive).

For `O=C1Nc2ccccc2/C1=C/c1nc2ccccc2c(=O)[nH]1`, the growth is 102% (inactive).

As for `COc1cccc(/C=C2\CCc3ccccc3C2=O)c1`, the growth is 63.2% (inactive).

For `O=C(c1ccccc1)N(C(=S)NCCc1ccc(Cl)cc1)c1ccccc1`, the growth is 54.4% (inactive).

Take `COc1ccccc1S(=O)(=O)Nc1ccc2c3c(cc(-c4cnn(C5CC5)c4)nc13)C(=O)N2C`: the growth is -10% (active).

As for `COC(=O)C1=C(C(=O)OC)C23C=C(C)C1C2=C(C)C1(CC1)[C@@](C)(O)C3=O` (stereo not given in full), the growth was 25.6% (inactive).

For `CCN(CC)CCSc1ncnc2c1cnn2-c1ccc(S(N)(=O)=O)cc1`, the growth is 72.4% (inactive).

For `Cc1nc(NC(=S)Nc2ccc(F)cc2)sc1C(=O)NNC(=S)Nc1ccc(F)cc1`, the growth is 48.3% (inactive).

`O=C(O)c1ccc(-c2nn(-c3ccc(C(=O)O)cc3)cc2CNc2ccc(Br)cc2)cc1`: the growth was 107% (inactive).

Turning to `COC1(OC)C2(Cl)CCC1(Cl)C(Cl)=C2Cl`, the growth was 139% (inactive).

Consider `Cc1nc2c(-c3cnc(N)nc3)nc(N3CCOCC3)nc2n1C(C)C`, for which the growth was 10.8% (inactive).

As to `CSc1nc2ccccc2cc1/C=[N+](\[O-])c1ccccc1`, the growth was -13.4% (active).

`Clc1ccc(-c2cc(-c3ccccc3)nc(NCCNc3ccnc4cc(Cl)ccc34)n2)cc1`: the growth was -31.9% (active).

As for `CCn1c(-c2nonc2N)nc2c(C#CC(C)(C)O)ncc(OC[C@H]3CCCNC3)c21`, the growth is 41% (inactive).

`C/C=C1\SC(=S)NC1=O`: the growth was 110% (inactive).

As for `CC(C)(C)c1ccc(C(=O)Nc2sc3c(c2C(N)=O)CCC(=O)C3)cc1`, the growth is 3% (active).

For `O=[N+]([O-])c1ccc2ncccc2c1Cl`, the growth is 11.6% (inactive).

In the case of `O=c1c(CNc2ccc(S(=O)(=O)Nc3ncccn3)cc2)coc2ccccc12`, the growth was 93.2% (inactive).

On to `Cc1ccc2c(n1)C(=O)C(Oc1ccc(Br)cc1)=CC2=O`, for which the growth was 41.1% (inactive).

For `COC(=O)C(Cc1ccccc1)NC(=O)NC(=O)NC(=O)CI` (stereo not given), the growth was -51.3% (active).

`C#CCNC(=O)CC[C@]1(C)[C@H]2CC[C@@H]3[C@@H]([C@@](C)(O)CCC=C(C)C)CC[C@@]3(C)[C@]2(C)CC[C@H]1C(=C)C`: the growth was -41% [100 µM] (active).

The record behind these values is PubChem BioAssay (NCI).
